A selection: hits, their analogues and other compounds. The true share with any hit is near 6.7%.
KB-3-1 tox – kills parental KB-3-1 adenocarcinoma cells | KB-3-1 viability, CellTiter-Glo ATP luminescence, 72 h | Potency, µM (titrated, usually from 46.1 µM), hits mostly cytotoxic | actives 1.4% (n = 400,000) | AID 1347075; note: % is set by controls: 0 for no effect and ±100 for the full control effect; nearly all actives have a fitted effect of over 60% in size
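72 h, 37 °C compound treatment of KB-3-1 parental cells; CellTiter-Glo added, 10 min, luminescence read. Data corrected against DMSO-only plates and normalized before curve fitting.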
KB-V1 MDR tox – kills drug-selected multidrug resistant KB-V1 cells; KB-V1 MDR cells viability, CellTiter-Glo, 72 h; Potency, µM (doses to about 46.1 µM), most hits filed as cytotoxic; actives 3.4% (n = 400,000); note: % is set by controls: 0 for no effect and ±100 for the full control effect; nearly all actives have a fitted effect of over 60% in size
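In this primary screen, KB-V1 cells overexpressing P-gp are incubated with library compounds (lowest to highest concentration) for 72 h at 37 degrees C before a luminescent ATP viability read.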
MCF10A rerep – inducers of DNA re-replication in MCF 10A breast cells | actives 2.9% (n = 350,000) | Potency, µM (highest dose often 46.1 µM), inactives show at the highest dose activity, positive = re-replication, hits mostly activators | MCF 10A DNA re-replication, Hoechst nuclear intensity, 48 h; note: % of control where 0% means no effect; nearly all actives have a fitted effect of over 50% in size
PINK1 expr mod – changes PINK1 expression. PINK1 immunofluorescence, high-content cytometry, 24 h. Potency, µM (series often up to 76.6 µM), for the others: top-dose activation (PINK1 increase), usual class: activators. AID 624263. actives 0.2% (n = 410,000); active = well fitted activation curve with a large enough effect; inconclusive = small, poorly fitted or top-dose-only effect; cell line not stated here; note: % of control where 0% means no effect; nearly all actives have a fitted effect of over 65% in size
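Stable cell line, 250 cells/well, 12 h attachment; compounds pinned at 5 concentrations, 24 h; CCCP control. Fixed with nuclear dye, primary antibodies 12 h at 10 degrees C, secondary plus cell stain; laser-scanning cytometer read.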
SW480 rerep – DNA re-replication induction in SW480 cells; SW480 DNA re-replication, Hoechst DNA content imaging, 48 h; Potency, µM (top dose mostly 46.1 µM), for inactives: top-dose re-replication activation, most hits filed as activators; actives 1.8% (n = 340,000); AID 624297; note: % of control where 0% means no effect; nearly all actives have a fitted effect of over 55% in size
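DNA re-replication was detected as more nuclei of elevated Hoechst intensity after 48 hr exposure to compound (23 nL pinned per well of 250 cells).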
* hit, by the source's call; i = inactive; ? = inconclusive; nt = not tested or not shown; [ ] = dose if it differs, or a comment. Unless noted, calls come from the whole dose curve; as a rule, active = well fitted curve in the direction sought with a large enough effect; inconclusive = small, poorly fitted or top-dose-only effect, or another doubt; inactive = no such curve, though single readings can be large; an effect the other way counts as inactive or inconclusive. Potency is the fitted concentration of half-maximal effect.

SMILES	KB-3-1 tox	KB-V1 MDR tox	MCF10A rerep	PINK1 expr mod	SW480 rerep
COc1ccc(O)c(C(=O)c2cc(C(=O)NCCc3ccccc3)c(=O)n(CCc3ccccc3)c2)c1	i	2.1µM*	6%	2%	1%
CCOC(=O)[C@H]1[C@H]2COc3ccc(Cl)cc3[C@@H]2N2C(=O)c3cc(F)c(F)cc3NC(=O)[C@@]12C	23µM*	?	-5%	1%	7%
Cc1cccc(N2CCN(C(c3ccccc3)c3nnnn3C(C)(C)C)CC2)c1C (configuration not stated)	?	9.2µM*	18%	3%	?
CCOC(=O)CSc1nc2ccc(NC(=O)c3ccc(Cl)cc3)cc2s1	i	i	nt	0%	nt
Cc1cccc(OCC(=O)Nc2ccc(N3CCN(S(C)(=O)=O)CC3)cc2)c1C	i	i	2%	5%	-4%
CCCC(=O)N(c1ccc2oc(C)c(C(C)=O)c2c1)S(=O)(=O)c1ccc(CC)cc1	3.7µM*	2.9µM*	nt	0%	nt
CCOC(=O)c1ccc(NC(=O)C2CCCO2)cc1 (configuration not stated)	i	i	1%	2%	-9%
O=C1/C(=C/c2cccnc2)CCC/C1=C\c1cccnc1	?	3.3µM*	1.2µM*	-2%	1.3µM*
O=c1cc(-c2ccccc2)[nH]c2nc3ccccc3n12	?	?	6.5µM*	11%	10µM*
c1ccc(CN=C2NN=C(c3ccccc3)CS2)cc1	?	i	6%	1%	1%
CCC(=O)N1c2ccccc2CC1C(=O)NCCc1ccc(SC)cc1 (configuration not stated)	i	i	nt	4%	nt
CCOc1ccc(OCC)c(NC(=O)C2CCCN(c3ncccn3)C2)c1 (configuration not stated)	i	i	3%	9%[38.3 µM]	-3%
COc1ccc(C2CC(c3ccc(F)cc3)=NN2c2ccccc2)cc1OC (configuration not stated)	?	?	16µM*	4%	?
COC(=O)c1ccc(N2CCC(C)CC2)c(N)c1	i	?	21µM*	4%[38.3 µM]	?
CCC(COC(=O)Nc1cccc(C)c1)NC(=O)OCC(C)C (configuration not stated)	i	3.7µM*	4%	2%	-4%
Cc1cc(Cl)c2oc(C(=O)N3CCN(c4ccncc4)CC3)c(C)c2c1	?	?	5.8µM*	-1%	12µM*
C(=NN=C1c2ccccc2-c2ccccc21)c1ccc2c(c1)OCO2	i	?	9%	11%	2%
Oc1ccc(Br)cc1/C=N/n1c(C2CCCCC2)n[nH]c1=S	i	i	?	8%	11%
O=C(CSc1nc2ncc(Cl)cc2[nH]1)Nc1ccccc1-c1ccccc1	i	i	?	?	?
O=C(NC1CC(=O)N(c2cccc(F)c2)C1)C1CC1 (configuration not stated)	nt	nt	nt	1%	nt
O=c1c2sccc2n(Cc2ccc(F)cc2)c(=O)n1-c1ccc(F)cc1	i	?	-64%	2%	0%
Cc1cc(C)cc(OCC(=O)N/N=C\c2cn(C)nc2C)c1	i	?	-6%	4%	-1%
CCCc1ccc(S(=O)(=O)N2CCN(C(C)C(=O)NCc3ccccc3)CC2)cc1 (configuration not stated)	i	?	8%	1%	9%
CCC(=O)Nc1nnc(-c2cccs2)s1	i	i	-8%	-1%	2%
COc1ccc(-c2cc3nc(C4CCN(C(=O)OC(C)(C)C)CC4)c(C(=O)Nc4cc(C)cc(C)c4)cn3n2)cc1	i	i	nt	3%	nt
SMILES	KB-3-1 tox	KB-V1 MDR tox	MCF10A rerep	PINK1 expr mod	SW480 rerep
C/C=C1\NC(=O)[C@H](CC(N)=O)N(C)C(=O)C([C@@H](C)O)NC(=O)C(CCCc2ccc(OC)cc2)NC(=O)[C@H](C(C)C)NC(=O)/C(=C\C)NC(=O)[C@H](O)[C@@H](C[C@@H](O)CCCCCCC)NC(=O)[C@H](C)NC(=O)CN(C)C(=O)[C@H](CCC(N)=O)NC1=O (some centres not stated)	16µM*	i	18µM*	0%	?
COc1ccc2c(c1)c(C(C)=O)c(C)n2CCc1ccc(OC)c(OC)c1	i	?	5%	2%	-17%
CCOC(=O)C1CCCN(C(=S)NC(=O)c2cc(Br)ccc2Cl)C1 (configuration not stated)	i	i	7%	10%	16µM*
COc1ccccc1C(CNc1ccc(S(=O)(=O)N2CCCC2)cc1[N+](=O)[O-])N(C)C (configuration not stated)	i	12µM*	?	0%	9%
O=c1c(-c2ccc(F)cc2)nc2cnc(Nc3ccccc3)nc2n1Cc1cccs1	nt	nt	nt	24%	nt
CCN(CC)S(=O)(=O)c1ccc2c(c1)N(CC(=O)N1CCN(c3cc(Cl)ccc3C)CC1)C(=O)CO2	i	i	nt	2%	nt
CCOC(=O)c1cc2c(c(CCO)n1)[C@@H](CCO)N(S(=O)(=O)C(C)(C)C)C2	i	i	-20%	2%	4%
COc1ccc(NC(=O)C(Cl)=C(Cl)Cl)cn1	?	?	21µM*	-2%	?
Cc1cccc2sc(NC(=O)C3c4ccccc4Oc4ccccc43)nc12	i	?	6.5µM*	7%[38.3 µM]	?
Cc1cccc(CN2C(=O)N/C(=C/c3cc(C)n(-c4cc(C)ccn4)c3C)C2=O)c1	?	i	?	0%	19%
CS(=O)(=O)Nc1cccc(NC(=O)C2Cc3c(-c4cccc(F)c4)ccnc3O2)c1 (configuration not stated)	6.5µM*	?	nt	0%	nt
Cc1cc(C(F)F)n2nc(C(=O)Nc3sc4c(c3C#N)CCC4)nc2n1	i	21µM*	-34%	1%	15%
O=C(CNC(=S)NC(=O)c1ccc(Br)o1)c1ccccc1	i	i	6.5µM*	18%	21µM*
COC(=O)c1ccc(-n2c(C)cc(C(=O)CSc3cccc[n+]3[O-])c2C)cc1	i	?	1.3µM*	1%	-4%
CS(=O)(=O)Nc1cccc(C(=O)CC2(O)C(=O)Nc3ccc(Br)cc32)c1 (configuration not stated)	i	i	8.2µM*	6%	?
Cc1cc(C)cc(N(CCC(=O)O)S(=O)(=O)c2ccc(Cl)cc2)c1	i	i	2%	4%	-29%
CCc1ccc(NC(=O)c2sc(-n3nc(C)c(CCC(C)C)c3C)nc2C)cc1	?	i	nt	1%	nt
CN1C(C(=O)c2ccccc2)=C(OC(=O)c2ccc(Br)cc2)c2ccccc2S1(=O)=O	i	i	nt	?	nt
Nc1cc(Cl)cc2c1-c1ccc(Cl)cc1C2	?	?	?	4%	10%
O=C(CCCN1C(=O)/C(=C/c2ccccc2Cl)SC1=S)N1CCOCC1	?	i	?	9%	?
Cc1ccc(NC(=O)CSC2=Nc3ccccc3C3CC=NN23)c(C)c1 (configuration not stated)	i	13µM*	8%	7%	-5%
COc1ccc(CNC(=O)C2CC(c3cc(C(F)(F)F)cc(C(F)(F)F)c3)=NO2)cc1 (configuration not stated)	?	?	6.5µM*	9%	-9%

Assay outcomes: PubChem BioAssay, National Center for Advancing Translational Sciences (NCATS)
